Experimental data: the supplement of paper PMC7411054
Counter-ions that a name gives are not always drawn.

Experiments:
Assay in all cases: lowest phenotypically active concentration; higher = less potent
Conditions in all cases: treatment time: 24 h
HepG2-ACTB-RAB5A = system: HepG2-ACTB-RAB5A
How it was run: (§1)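 Cells from fifteen gene-edited reporter lines (A549, HepG2 and WPMY1) were treated for 24 h at 0.3, 1, 3 or 9 µM and imaged live, four wells per condition. Features were normalised per well to solvent control wells. A condition deviated if ≥3 of 4 wells passed the 95th percentile of control Euclidean distances and was reproducible if its median replicate Pearson correlation beat the 95th percentile of non-replicates; phenotypic activity needed both.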

HepG2-CANX-COX4 = system: HepG2-CANX-COX4
How it was run: as §1

HepG2-GM130-SQSTM1 = system: HepG2-GM130-SQSTM1
How it was run: as §1

HepG2-TP53BP1-CLTA = system: HepG2-TP53BP1-CLTA
How it was run: as §1

HepG2-TUBA1B-RELA = system: HepG2-TUBA1B-RELA
How it was run: as §1

WPMY1-ACTB-RAB5A = system: WPMY1-ACTB-RAB5A
How it was run: as §1

WPMY1-CANX-COX4 = system: WPMY1-CANX-COX4
How it was run: as §1

WPMY1-GM130-SQSTM1 = system: WPMY1-GM130-SQSTM1
How it was run: as §1

WPMY1-TP53BP1-CLTA = system: WPMY1-TP53BP1-CLTA
How it was run: as §1

WPMY1-TUBA1B-RELA = system: WPMY1-TUBA1B-RELA
How it was run: as §1

Measured: lowest phenotypically active concentration

Nc1ccc(-c2cccc3c(=O)cc(N4CCOCC4)oc23)cc1
9 µM: HepG2-CANX-COX4 | HepG2-TP53BP1-CLTA | HepG2-TUBA1B-RELA | WPMY1-TP53BP1-CLTA | WPMY1-TUBA1B-RELA
3 µM: all other assays above

Cc1cc(Nc2cc(N3CCN(C)CC3)nc(Sc3ccc(NC(=O)C4CC4)cc3)n2)[nH]n1
≤ 0.3 µM: all assays above

CCC(=O)N1CCN(c2ccc(-n3c(=O)ccc4cnc5ccc(-c6cnc7ccccc7c6)cc5c43)cc2C(F)(F)F)CC1 [Torin 1]
≤ 0.3 µM: all assays above

Cc1cc(Nc2nc(N[C@@H](C)c3ncc(F)cn3)ncc2Cl)n[nH]1
≤ 0.3 µM: HepG2-TP53BP1-CLTA
1 µM: HepG2-ACTB-RAB5A | HepG2-TUBA1B-RELA
9 µM: WPMY1-CANX-COX4 | WPMY1-GM130-SQSTM1
3 µM: all other assays above

COc1ccccc1S(=O)(=O)Nc1ccc2c(c1)CN(C)C(=O)N2
1 µM: HepG2-ACTB-RAB5A
9 µM: WPMY1-TP53BP1-CLTA
3 µM: all other assays above

Cc1cn(CCN2CCN(c3ccccc3-c3cc(C#N)cc(C(=O)NCCCN4CCCC4)c3)CC2)c2ccccc12
1 µM: HepG2-ACTB-RAB5A
9 µM: HepG2-CANX-COX4
3 µM: all other assays above

Cc1ncc(-c2ccnc(Nc3ccc(S(C)(=O)=O)cc3)n2)n1C(C)C
≤ 0.3 µM: all assays above

Cc1ccc(NC(=O)c2ccc(CN3CCN(C)CC3)cc2)cc1Nc1nc(-c2cccnc2)cs1 [masitinib]
9 µM: HepG2-TUBA1B-RELA | WPMY1-TP53BP1-CLTA | WPMY1-TUBA1B-RELA
≤ 0.3 µM: WPMY1-GM130-SQSTM1
3 µM: all other assays above

O=C(NCc1cccc(O)c1)Nc1nc(-c2ccncc2)cs1 [RKI 1447 dihydrochloride]
≤ 0.3 µM: all assays above

S=C(S)N1CCCC1 [Pyrrolidinedithiocarbamate ammonium]
9 µM: HepG2-ACTB-RAB5A | HepG2-GM130-SQSTM1 | HepG2-TUBA1B-RELA | WPMY1-GM130-SQSTM1
3 µM: HepG2-CANX-COX4 | HepG2-TP53BP1-CLTA

CCCCCCCCCCNCCSSCc1ccc(Cl)cc1
9 µM: HepG2-GM130-SQSTM1 | HepG2-TP53BP1-CLTA | WPMY1-GM130-SQSTM1 | WPMY1-TP53BP1-CLTA
1 µM: HepG2-CANX-COX4
3 µM: HepG2-ACTB-RAB5A | HepG2-TUBA1B-RELA | WPMY1-CANX-COX4

CC(C)(C)c1cc(NC(=O)Nc2ccc(-c3cn4c(n3)sc3cc(OCCN5CCOCC5)ccc34)cc2)no1 [quizartinib]
1 µM: WPMY1-CANX-COX4
9 µM: HepG2-ACTB-RAB5A | WPMY1-GM130-SQSTM1 | WPMY1-TP53BP1-CLTA
3 µM: HepG2-GM130-SQSTM1 | HepG2-TUBA1B-RELA | WPMY1-ACTB-RAB5A | WPMY1-TUBA1B-RELA

Cn1cnc2c(F)c(Nc3ccc(Br)cc3Cl)c(C(=O)NOCCO)cc21 [selumetinib]
≤ 0.3 µM: HepG2-ACTB-RAB5A | HepG2-CANX-COX4 | HepG2-GM130-SQSTM1 | HepG2-TP53BP1-CLTA
1 µM: HepG2-TUBA1B-RELA
9 µM: WPMY1-ACTB-RAB5A
3 µM: WPMY1-GM130-SQSTM1 | WPMY1-TP53BP1-CLTA

Cc1ccc(Nc2nccc(N(C)c3ccc4c(C)n(C)nc4c3)n2)cc1S(N)(=O)=O [pazopanib]
3 µM: HepG2-CANX-COX4 | HepG2-GM130-SQSTM1 | WPMY1-CANX-COX4 | WPMY1-TUBA1B-RELA
9 µM: HepG2-TP53BP1-CLTA | WPMY1-ACTB-RAB5A

O=C1c2ccccc2-c2nc3nonc3nc21
9 µM: WPMY1-CANX-COX4
≤ 0.3 µM: HepG2-CANX-COX4
not listed: WPMY1-GM130-SQSTM1 | WPMY1-TP53BP1-CLTA
3 µM: all other assays above

COc1ccc2[nH]c(C(=O)c3ccccc3)cc2c1
3 µM: WPMY1-CANX-COX4
≤ 0.3 µM: all other assays above

N=C(N)c1ccc(OCCCCCOc2ccc(C(=N)N)cc2)cc1 [pentamidine]
9 µM: HepG2-ACTB-RAB5A | HepG2-CANX-COX4 | HepG2-TP53BP1-CLTA | HepG2-TUBA1B-RELA | WPMY1-GM130-SQSTM1

COc1cc2c(cc1O)CC[C@@H]1[C@@H]2CC[C@]2(C)[C@@H](O)CC[C@@H]12 [2-methoxyestradiol]
3 µM: HepG2-ACTB-RAB5A | HepG2-GM130-SQSTM1 | HepG2-TP53BP1-CLTA | HepG2-TUBA1B-RELA
not listed: WPMY1-GM130-SQSTM1
1 µM: all other assays above

O=C(O)[C@]1(Cc2cccc(Nc3nccs3)n2)CC[C@@H](Oc2cccc(Cl)c2F)CC1
1 µM: HepG2-CANX-COX4 | WPMY1-CANX-COX4
not listed: WPMY1-GM130-SQSTM1
≤ 0.3 µM: all other assays above

COc1cc(O)cc(O)c1C(=O)/C=C/c1ccccc1 [Cardamonin]
3 µM: HepG2-GM130-SQSTM1
not listed: HepG2-TP53BP1-CLTA
9 µM: all other assays above

O=C(CCCCSc1nc(-c2ccc(-c3ccccc3)cc2)cc(=O)[nH]1)NO
≤ 0.3 µM: all assays above

CN(C)C(=O)C(CCN1CCC(O)(c2ccc(Cl)cc2)CC1)(c1ccccc1)c1ccccc1 [loperamide]
3 µM: HepG2-ACTB-RAB5A | HepG2-TUBA1B-RELA
not listed: HepG2-CANX-COX4
9 µM: all other assays above

COc1cc2nc(N3CCCN(C)CC3)nc(NC3CCN(Cc4ccccc4)CC3)c2cc1OC
≤ 0.3 µM: HepG2-ACTB-RAB5A | HepG2-GM130-SQSTM1 | HepG2-TUBA1B-RELA | WPMY1-GM130-SQSTM1
1 µM: all other assays above
